From the supplement of paper PMC10849652
Of roughly 7,900 targets only a part is listed; those with a hit were picked by preference. About 0.6% of all pairs of compound and target were hits. Unmarked numbers belong to inactive results.

How the values were obtained:
Assay in all cases: log2 fold change, soluble protein after heating vs DMSO (PISA); higher = thermal stabilisation; K562 cells, 10 uM, 30 min; active = over 0.2 and 3.5 SD of the protein, either way, in both replicates (recomputed)
saracatinib = compound: CN1CCN(CCOc2cc(OC3CCOCC3)c3c(Nc4c(Cl)ccc5c4OCO5)ncnc3c2)CC1 [saracatinib]
Method in brief: (§1)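 K562 cells at 2×10^6 cells/mL were treated with 10 μM compound for 30 min. Aliquots were heated for 3 min across 48°C-58°C, pooled, and extracted in PBS with 0.5% NP-40 at 4°C; soluble protein was the supernatant after 21,000xg for 90 min. Soluble protein was quantified by TMTpro 16plex LC-MS/MS with channel sums equalised, and reported as log2 fold change in thermal stability against DMSO controls, with values from duplicates.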

sotrastaurin = compound: CN1CCN(c2nc(C3=C(c4c[nH]c5ccccc45)C(=O)NC3=O)c3ccccc3n2)CC1 [sotrastaurin]
Method in brief: as §1

alvocidib = compound: CN1CC[C@H](c2c(O)cc(O)c3c(=O)cc(-c4ccccc4Cl)oc23)[C@H](O)C1 [alvocidib]
Method in brief: as §1

Tubastatin A = compound: CN1CCc2c(c3ccccc3n2Cc2ccc(C(=O)NO)cc2)C1 [Tubastatin A]
Method in brief: as §1

[1] = compound: CNC(=O)C1=CC=CC=C1NC2=NC(=NC=C2Cl)NC3=C(C=C(C=C3)N4CCOCC4)OC
Method in brief: as §1

defactinib = compound: CNC(=O)c1ccc(Nc2ncc(C(F)(F)F)c(NCc3nccnc3N(C)S(C)(=O)=O)n2)cc1 [defactinib]
Method in brief: as §1

rucaparib = compound: CNCc1ccc(-c2[nH]c3cc(F)cc4c3c2CCNC4=O)cc1 [rucaparib]
Method in brief: as §1

[2] = compound: CNc1nc(-c2ccc3c(N)n[nH]c3c2)cc(N2C[C@@H](C(=O)NC3CCCCC3)CC[C@H]2C)n1
Method in brief: as §1

encorafenib = compound: COC(=O)N[C@@H](C)CNc1nccc(-c2cn(C(C)C)nc2-c2cc(Cl)cc(NS(C)(=O)=O)c2F)n1 [encorafenib]
Method in brief: as §1

[3] = compound: COC(=O)[C@H](CCSC)NC(=O)C1=C(C=C(C=C1)NC[C@H](CS)N)C2=CC=CC=C2
Method in brief: as §1

[4] = compound: COC1=CC=C(C=C1)CN2C=CC3=C2C=C(C=C3)C(=O)NO
Method in brief: as §1

filanesib = compound: CON(C)C(=O)N1N=C(c2cc(F)ccc2F)S[C@@]1(CCCN)c1ccccc1 [filanesib]
Method in brief: as §1

zotarolimus = compound: CO[C@H]1C[C@@H]2CC[C@@H](C)[C@@](O)(O2)C(=O)C(=O)N2CCCC[C@H]2C(=O)O[C@H]([C@H](C)C[C@@H]2CC[C@H](n3cnnn3)[C@H](OC)C2)CC(=O)[C@H](C)/C=C(\C)[C@@H](O)[C@@H](OC)C(=O)[C@H](C)C[C@H](C)/C=C/C=C/C=C/1C [zotarolimus]
Method in brief: as §1

idasanutlin = compound: COc1cc(C(=O)O)ccc1NC(=O)[C@@H]1N[C@@H](CC(C)(C)C)[C@](C#N)(c2ccc(Cl)cc2F)[C@H]1c1cccc(Cl)c1F [idasanutlin]
Method in brief: as §1

alisertib = compound: COc1cc(Nc2ncc3c(n2)-c2ccc(Cl)cc2C(c2c(F)cccc2OC)=NC3)ccc1C(=O)O [alisertib]
Method in brief: as §1

[5] = compound: COc1cc2nc(-c3cc(F)ccc3O)nc(N[C@@H]3CNC[C@H]3C(C)(C)O)c2cc1OC
Method in brief: as §1

gefitinib = compound: COc1cc2ncnc(Nc3ccc(F)c(Cl)c3)c2cc1OCCCN1CCOCC1 [gefitinib]
Method in brief: as §1

[6] = compound: COc1cccc2cc(-c3nc([C@H]4CC[C@H](C(=O)O)CC4)n4ncnc(N)c34)[nH]c12
Method in brief: as §1

lapatinib = compound: CS(=O)(=O)CCNCc1ccc(-c2ccc3ncnc(Nc4ccc(OCc5cccc(F)c5)c(Cl)c4)c3c2)o1 [lapatinib]
Method in brief: as §1

pictilisib = compound: CS(=O)(=O)N1CCN(Cc2cc3nc(-c4cccc5[nH]ncc45)nc(N4CCOCC4)c3s2)CC1 [pictilisib]
Method in brief: as §1

UniProt P56962, sequence (P56962 whole entry, looked up): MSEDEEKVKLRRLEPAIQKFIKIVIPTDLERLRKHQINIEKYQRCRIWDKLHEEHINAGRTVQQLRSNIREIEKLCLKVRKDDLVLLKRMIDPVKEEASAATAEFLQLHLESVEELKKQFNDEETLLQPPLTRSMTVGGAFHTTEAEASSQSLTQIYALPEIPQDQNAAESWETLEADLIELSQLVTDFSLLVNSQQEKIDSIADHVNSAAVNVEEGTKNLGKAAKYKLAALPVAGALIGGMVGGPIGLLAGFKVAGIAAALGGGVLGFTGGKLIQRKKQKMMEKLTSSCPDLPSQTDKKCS
UniProt Q8N1F8, sequence (Q8N1F8 whole entry, looked up): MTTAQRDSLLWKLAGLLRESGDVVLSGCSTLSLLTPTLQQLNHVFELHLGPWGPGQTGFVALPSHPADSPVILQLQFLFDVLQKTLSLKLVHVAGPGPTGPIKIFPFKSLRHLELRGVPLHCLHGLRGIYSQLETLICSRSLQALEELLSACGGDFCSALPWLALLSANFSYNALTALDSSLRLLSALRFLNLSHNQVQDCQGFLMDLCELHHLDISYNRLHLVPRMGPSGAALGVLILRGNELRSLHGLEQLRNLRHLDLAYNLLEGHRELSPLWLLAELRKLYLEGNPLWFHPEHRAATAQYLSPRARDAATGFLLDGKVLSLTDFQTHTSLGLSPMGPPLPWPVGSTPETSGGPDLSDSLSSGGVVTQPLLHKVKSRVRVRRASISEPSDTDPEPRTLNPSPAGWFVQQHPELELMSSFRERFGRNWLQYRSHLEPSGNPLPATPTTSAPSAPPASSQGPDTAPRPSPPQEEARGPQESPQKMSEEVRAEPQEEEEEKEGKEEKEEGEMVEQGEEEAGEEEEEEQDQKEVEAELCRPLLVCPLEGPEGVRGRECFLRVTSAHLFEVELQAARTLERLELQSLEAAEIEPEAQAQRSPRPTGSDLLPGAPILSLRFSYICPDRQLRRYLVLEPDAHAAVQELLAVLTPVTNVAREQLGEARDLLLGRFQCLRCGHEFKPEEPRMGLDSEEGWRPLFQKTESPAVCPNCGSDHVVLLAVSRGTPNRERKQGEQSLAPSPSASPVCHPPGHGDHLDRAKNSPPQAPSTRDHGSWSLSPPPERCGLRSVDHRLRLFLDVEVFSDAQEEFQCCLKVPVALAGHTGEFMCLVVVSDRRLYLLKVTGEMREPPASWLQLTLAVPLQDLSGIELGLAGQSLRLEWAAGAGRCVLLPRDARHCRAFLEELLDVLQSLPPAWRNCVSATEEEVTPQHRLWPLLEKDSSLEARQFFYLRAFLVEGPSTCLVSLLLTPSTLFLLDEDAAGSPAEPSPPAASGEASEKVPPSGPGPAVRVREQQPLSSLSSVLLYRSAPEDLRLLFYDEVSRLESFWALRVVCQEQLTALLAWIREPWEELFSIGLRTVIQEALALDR
UniProt O00193, sequence (O00193 whole entry, looked up): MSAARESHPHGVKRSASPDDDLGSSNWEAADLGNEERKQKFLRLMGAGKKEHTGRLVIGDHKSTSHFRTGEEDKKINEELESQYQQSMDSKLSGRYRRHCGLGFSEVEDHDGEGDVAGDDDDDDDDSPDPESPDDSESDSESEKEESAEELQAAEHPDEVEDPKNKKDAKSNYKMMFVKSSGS
UniProt O94901, sequence (O94901 whole entry, looked up): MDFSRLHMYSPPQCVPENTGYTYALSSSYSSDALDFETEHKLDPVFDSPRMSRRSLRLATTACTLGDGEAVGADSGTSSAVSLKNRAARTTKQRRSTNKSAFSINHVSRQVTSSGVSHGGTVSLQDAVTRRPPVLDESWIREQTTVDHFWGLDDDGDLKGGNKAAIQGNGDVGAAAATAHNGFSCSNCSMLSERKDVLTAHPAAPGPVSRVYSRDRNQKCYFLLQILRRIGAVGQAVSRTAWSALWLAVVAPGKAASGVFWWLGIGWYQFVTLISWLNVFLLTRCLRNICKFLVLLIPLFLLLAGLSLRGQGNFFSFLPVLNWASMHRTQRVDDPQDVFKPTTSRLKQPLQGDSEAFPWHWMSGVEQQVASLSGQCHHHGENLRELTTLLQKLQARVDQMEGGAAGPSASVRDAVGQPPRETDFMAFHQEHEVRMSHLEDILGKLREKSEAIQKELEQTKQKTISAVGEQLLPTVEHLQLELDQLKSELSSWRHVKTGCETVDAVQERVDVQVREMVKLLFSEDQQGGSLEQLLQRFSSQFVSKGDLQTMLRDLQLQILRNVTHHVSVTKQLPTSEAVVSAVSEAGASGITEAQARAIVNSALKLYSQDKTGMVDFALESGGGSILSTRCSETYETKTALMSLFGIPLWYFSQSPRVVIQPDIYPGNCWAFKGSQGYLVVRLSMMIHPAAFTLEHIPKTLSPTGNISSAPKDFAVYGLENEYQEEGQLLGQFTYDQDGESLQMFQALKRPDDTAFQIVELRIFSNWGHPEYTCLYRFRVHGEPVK
UniProt Q92544, sequence (Q92544 whole entry, looked up): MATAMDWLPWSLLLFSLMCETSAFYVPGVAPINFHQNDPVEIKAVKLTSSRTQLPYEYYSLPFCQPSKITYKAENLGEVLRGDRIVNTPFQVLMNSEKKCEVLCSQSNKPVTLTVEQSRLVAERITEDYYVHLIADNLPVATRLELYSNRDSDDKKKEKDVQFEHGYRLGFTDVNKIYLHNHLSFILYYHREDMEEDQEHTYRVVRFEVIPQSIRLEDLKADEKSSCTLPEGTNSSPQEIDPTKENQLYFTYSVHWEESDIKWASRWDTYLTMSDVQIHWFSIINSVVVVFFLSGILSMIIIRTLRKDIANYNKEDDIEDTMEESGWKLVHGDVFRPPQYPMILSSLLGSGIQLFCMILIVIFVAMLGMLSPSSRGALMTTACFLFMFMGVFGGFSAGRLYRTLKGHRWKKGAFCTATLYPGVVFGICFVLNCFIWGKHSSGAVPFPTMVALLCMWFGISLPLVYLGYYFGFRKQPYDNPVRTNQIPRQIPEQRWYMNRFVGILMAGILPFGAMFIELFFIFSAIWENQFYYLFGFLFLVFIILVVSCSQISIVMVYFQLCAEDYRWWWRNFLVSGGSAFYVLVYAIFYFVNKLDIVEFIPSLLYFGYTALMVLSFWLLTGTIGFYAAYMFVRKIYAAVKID
UniProt Q7L7X3, sequence (Q7L7X3 whole entry, looked up): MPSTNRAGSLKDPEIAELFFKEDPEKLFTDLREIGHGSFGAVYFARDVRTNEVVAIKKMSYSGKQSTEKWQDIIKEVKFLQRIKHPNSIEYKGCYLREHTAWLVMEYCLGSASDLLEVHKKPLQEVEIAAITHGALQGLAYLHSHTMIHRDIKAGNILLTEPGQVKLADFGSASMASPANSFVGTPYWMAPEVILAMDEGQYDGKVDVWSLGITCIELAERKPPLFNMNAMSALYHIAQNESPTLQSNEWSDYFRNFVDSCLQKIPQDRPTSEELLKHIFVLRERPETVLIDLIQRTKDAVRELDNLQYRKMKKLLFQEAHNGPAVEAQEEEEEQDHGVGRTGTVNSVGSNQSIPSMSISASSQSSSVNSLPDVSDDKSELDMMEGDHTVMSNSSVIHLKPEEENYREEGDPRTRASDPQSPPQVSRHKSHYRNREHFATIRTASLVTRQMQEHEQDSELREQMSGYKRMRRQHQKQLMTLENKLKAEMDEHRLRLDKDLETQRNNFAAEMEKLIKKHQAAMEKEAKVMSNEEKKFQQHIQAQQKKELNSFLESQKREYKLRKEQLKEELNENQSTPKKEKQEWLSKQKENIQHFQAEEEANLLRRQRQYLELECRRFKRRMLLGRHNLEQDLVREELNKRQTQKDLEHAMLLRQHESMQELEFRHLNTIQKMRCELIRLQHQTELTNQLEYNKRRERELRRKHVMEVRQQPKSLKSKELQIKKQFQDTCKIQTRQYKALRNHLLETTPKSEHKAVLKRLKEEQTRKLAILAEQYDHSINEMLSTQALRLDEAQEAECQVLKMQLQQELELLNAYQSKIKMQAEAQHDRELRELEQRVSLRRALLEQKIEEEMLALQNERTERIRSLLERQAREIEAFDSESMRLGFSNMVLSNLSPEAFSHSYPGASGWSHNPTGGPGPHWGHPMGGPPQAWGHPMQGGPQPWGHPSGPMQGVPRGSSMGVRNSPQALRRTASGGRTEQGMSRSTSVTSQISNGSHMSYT
UniProt Q13573, sequence (Q13573 whole entry, looked up): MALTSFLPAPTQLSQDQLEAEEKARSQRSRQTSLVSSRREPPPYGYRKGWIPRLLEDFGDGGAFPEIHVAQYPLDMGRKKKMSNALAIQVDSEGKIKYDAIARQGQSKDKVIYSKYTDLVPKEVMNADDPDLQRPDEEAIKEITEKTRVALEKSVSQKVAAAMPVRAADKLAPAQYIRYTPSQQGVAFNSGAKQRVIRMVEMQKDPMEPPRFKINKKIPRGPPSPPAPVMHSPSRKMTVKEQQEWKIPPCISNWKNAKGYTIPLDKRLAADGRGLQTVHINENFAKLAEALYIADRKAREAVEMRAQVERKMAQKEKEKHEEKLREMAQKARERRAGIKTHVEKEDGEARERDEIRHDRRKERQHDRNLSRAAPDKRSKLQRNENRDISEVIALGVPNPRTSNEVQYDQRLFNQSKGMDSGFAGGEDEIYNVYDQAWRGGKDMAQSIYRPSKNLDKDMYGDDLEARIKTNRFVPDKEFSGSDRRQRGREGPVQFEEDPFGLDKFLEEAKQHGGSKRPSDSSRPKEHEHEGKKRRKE
UniProt Q9UNL2, sequence (Q9UNL2 whole entry, looked up): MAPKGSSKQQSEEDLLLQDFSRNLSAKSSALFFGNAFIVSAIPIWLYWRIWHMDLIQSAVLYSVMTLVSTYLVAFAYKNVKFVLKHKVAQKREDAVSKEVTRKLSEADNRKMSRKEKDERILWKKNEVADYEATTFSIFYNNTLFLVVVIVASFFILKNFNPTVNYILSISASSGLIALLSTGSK
UniProt Q8WVK2, sequence (Q8WVK2 whole entry, looked up): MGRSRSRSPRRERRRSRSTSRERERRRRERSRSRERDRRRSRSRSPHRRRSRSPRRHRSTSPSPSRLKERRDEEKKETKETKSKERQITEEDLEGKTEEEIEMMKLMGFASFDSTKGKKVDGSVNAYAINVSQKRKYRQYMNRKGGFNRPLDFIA

Target | log2 fold change (saracatinib) | log2 fold change (sotrastaurin) | log2 fold change (alvocidib) | log2 fold change (Tubastatin A) | log2 fold change [1] | log2 fold change (defactinib) | log2 fold change (rucaparib) | log2 fold change [2] | log2 fold change (encorafenib) | log2 fold change [3] | log2 fold change [4] | log2 fold change (filanesib) | log2 fold change (zotarolimus) | log2 fold change (idasanutlin) | log2 fold change (alisertib) | log2 fold change [5] | log2 fold change (gefitinib) | log2 fold change [6] | log2 fold change (lapatinib) | log2 fold change (pictilisib)
STK11IP (UniProt Q8N1F8) | 0.001 | -0.138 | -0.184 | 0.084 | 0.097 | -0.074 | 0.1 | -0.039 | 0.265 | 0.007 | -0.029 | 0.042 | 0.195 | 0.044 | -0.131 | -0.172 | -0.072 | -0.139 | -0.088 | 0.117
SSR3 isoform 2 (UniProt Q9UNL2) | 0.153 | 0.083 | -0.108 | -0.04 | 0.006 | -0.006 | -0.049 | -0.052 | 0.001 | 0.086 | -0.236 | -0.107 | 0.087 | 0.066 | -0.015 | -0.013 | 0.003 | 0.08 | 0.006 | -0.096
STARD7 (UniProt Q9NQZ5) | -0.021 | 0.041 | -0.122 | -0.005 | -0.012 | -0.047 | -0.009 | -0.014 | 0.03 | -0.043 | 0.006 | -0.094 | 0.006 | -0.063 | 0.027 | -0.171 | -0.035 | 0.031 | 0.003 | 0.01
TECR (UniProt Q9NZ01) | -0.018 | -0.007 | -0.02 | -0.035 | -0.07 | -0.022 | 0.03 | -0.017 | 0.045 | -0.028 | -0.031 | -0.169 | -0.041 | -0.111 | -0.028 | -0.102 | -0.027 | 0.034 | -0.012 | -0.102
TM9SF4 (UniProt Q92544) | -0.028 | 0.017 | -0.008 | -0.015 | 0.013 | 0.037 | 0.043 | -0.046 | 0.039 | -0.03 | 0.048 | -0.04 | 0.036 | 0.004 | -0.031 | -0.023 | 0.086 | 0.004 | 0.274 | -0.161
SMCHD1 (UniProt A6NHR9) | -0.238 | -0.084 | -0.492 | 0.002 | -0.028 | -0.45 | 0.183 | 0.075 | 0.188 | -0.088 | 0.043 | 0.008 | 0.123 | 0.062 | -0.005 | -0.179 | -0.078 | -0.096 | 0.002 | 0.035
SNW1 (UniProt Q13573) | 0.01 | 0.003 | 0.128 | -0.033 | 0.038 | 0.131 | 0.042 | -0.082 | -0.005 | -0.005 | 0.014 | 0.039 | -0.068 | 0.034 | -0.08 | 0.073 | -0.068 | 0 | 0.011 | -0.035
STK39 (UniProt Q9UEW8) | -0.014 | -0.017 | 0.013 | 0.009 | -0.045 | -0.015 | 0.014 | -0.008 | 0.039 | 0.056 | -0.016 | -0.033 | 0.062 | -0.06 | -0.044 | 0.034 | -0.014 | -0.036 | -0.002 | 0.107
SUN1 isoform 9 (UniProt O94901) | -0.023 | -0.178 | 0 | -0.048 | -0.108 | 0.049 | 0.083 | -0.038 | -0.018 | -0.029 | -0.062 | 0.084 | 0.162 | 0.02 | -0.059 | -0.14 | -0.053 | 0.122 | 0.052 | -0.002
ST3GAL2 (UniProt Q16842) | -0.103 | 0.036 | -0.017 | 0.107 | 0.129 | -0.02 | 0.093 | 0.138 | 0.06 | -0.136 | 0.087 | 0.124 | 0.092 | 0.075 | -0.134 | 0.1 | 0.187 | -0.043 | 0.17 | 0.102
SNRNP27 (UniProt Q8WVK2) | -0.071 | 0.048 | 0.062 | -0.023 | -0.036 | 0.015 | 0.049 | -0.09 | -0.061 | 0.097 | -0.075 | 0.03 | -0.156 | 0.121 | -0.003 | -0.015 | -0.011 | 0.135 | 0.005 | -0.009
TAOK1 (UniProt Q7L7X3) | 0.002 | -0.013 | -0.077 | 0.032 | -0.002 | -0.142 | 0.032 | 0.053 | -0.061 | -0.018 | -0.046 | 0.054 | -0.032 | 0.031 | 0.043 | -0.088 | 0.033 | 0.011 | 0.014 | -0.043
SNX6 (UniProt Q9UNH7) | -0.018 | 0.026 | -0.112 | -0.051 | -0.125 | -0.054 | -0.016 | 0.041 | 0.042 | -0.009 | -0.036 | -0.187 | 0.02 | -0.01 | -0.035 | -0.109 | -0.123 | 0.004 | -0.055 | -0.252
SMAP (UniProt O00193) | -0.035 | 0.016 | -0.015 | 0.016 | -0.069 | -0.001 | -0.064 | 0.009 | -0.054 | 0.013 | -0.046 | -0.154 | -0.018 | 0.005 | -0.01 | 0.02 | 0.033 | 0.051 | -0.013 | -0.016
SPTBN1 (UniProt Q01082) | -0.019 | -0.224 (active) | -0.03 | 0.042 | 0.048 | -0.125 | 0.084 | -0.047 | 0.064 | -0.057 | -0.037 | 0.102 | 0.045 | 0.053 | -0.073 | 0.02 | 0.084 | -0.076 | 0.031 | 0.007
STX17 (UniProt P56962) | -0.038 | 0 | -0.217 | 0.044 | 0.021 | -0.266 | 0.152 | 0.127 | 0.091 | -0.001 | 0.023 | 0.013 | 0.046 | -0.027 | -0.12 | -0.081 | 0.027 | -0.001 | 0.039 | 0.093
